From PubChem BioAssay
Shiga inhibitor = inhibitors of Shiga toxin in Vero cells; Vero cells, Shiga toxin protein synthesis inhibition reporter; inhibition, % at 38.7 µM; hit rate 9.2% among 290,000; in the data active = inhibition mostly above about 28%, no sharp cut-off; inactive = mostly below about 43%; also: 0% is about no effect
Sm TGR inh = inhibitors of Schistosoma mansoni thioredoxin glutathione reductase. purified TGR, DTNB reduction, TNB absorbance 405 nm. Potency, µM (series often up to 114 µM), inactives show at the top dose activity change, negative = inhibition, hits mostly inhibitors. hit rate 3% among 360,000. AID 485364. Q962Y6; also: potency is read from the fitted curve at half-maximal effect; % is scaled to controls: 0 for no effect and ±100 for the full control effect; nearly all actives have a fitted effect of over 60% in size
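Kinetic colorimetric format: TGR-catalysed, NADPH-driven DTNB reduction monitored via TNB absorbance. Enzyme dispensed at 20 nM; compound exposure 15 min at room temperature before reaction start.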
Pf growth 48h = P. falciparum growth inhibition at 48 hours (one generation) | AID 504832 | P. falciparum luciferase growth in erythrocytes, 48 h | hit rate 5.9% among 310,000 | Potency, µM (series often up to 28.7 µM), for inactives: top-dose activity change, negative = inhibition, actives largely listed as inhibitors; also: potency is read from the fitted curve at half-maximal effect; % is scaled to controls: 0 for no effect and ±100 for the full control effect
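Here the parasites carry a stable luciferase gene and grow inside erythrocytes in Albumax-based RPMI medium with compound for one erythrocytic cycle. Activity is scored as loss of luminescent signal.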
Pf growth 96h = P. falciparum growth inhibition at 96 hour, primary screen for plastid delayed-death inhibitors | Potency, µM (titrated, usually from 28.7 µM), without a hit: at the top dose activity change, negative = inhibition, hits mostly inhibitors | hit rate 6.9% among 320,000 | AID 504834 | P. falciparum luciferase reporter growth, 96 h; also: potency is read from the fitted curve at half-maximal effect; % is scaled to controls: 0 for no effect and ±100 for the full control effect
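Readout is luminescence from an integrated firefly luciferase in P. falciparum. Red cells, 2% hematocrit and 0.05% parasitemia final, were cultured with compound through two parasite generations (96 hours) at 37 C, 5% CO2.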
NS1 inh = blocks influenza NS1 protein function | Potency, µM (doses to about 46.1 µM), inactives show at the highest dose activity, positive = more growth | hit rate 0.4% among 270,000 | AID 2326; calls by dose curve; also: potency is read from the fitted curve at half-maximal effect; actives are rising curves; nearly all actives have a fitted effect of over 50% in size
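Growth recovery, yeast-based: influenza A NS1 expressed in S. cerevisiae causes slow growth, and suppressors are detected by OD600. The parent strain without NS1 is used as positive control.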
CHX counter = affects cycloheximide protein synthesis inhibition readout, counter-screen. cell reporter, cycloheximide protein synthesis inhibition counterscreen. max response, %. hit rate 12% among 300,000. AID 2314; in the data active = max response mostly above about 13%, no sharp cut-off; inactive = mostly below about 14%; also: read at 38.3 µM for the half of the compounds with a filed dose; 0% is about no effect
* = called active by the depositor; ? = inconclusive; nt = not tested or not shown; [ ] = another dose, or the depositor's remark. The list is not random: actives were taken first. Their share in the collection is about 21%. Unless noted, calls follow the shape of the dose curve; as a rule, active = well fitted curve in the direction sought with a large enough effect; inconclusive = small, poorly fitted or top-dose-only effect, or another doubt; inactive = no such curve, though single readings can be large; an effect the other way counts as inactive or inconclusive.

SMILES	Shiga inhibitor	Sm TGR inh	Pf growth 48h	Pf growth 96h	NS1 inh	CHX counter
Cn1cccc1-c1cc(C(=O)N/N=C/c2cccc(O)c2)[nH]n1	55.9*	?	22.4%	?	nt	29.7*
S=C(c1ccc2c(c1)OCO2)N1CCOCC1	-5.3	11.8%	?	-7.3%	-24.5%	-1.6
CCCc1cc(=O)[nH]c(Nc2cc(C)ccc2OC)n1	nt	1.8%	nt	nt	nt	nt
Cc1cc(C)c(S(=O)(=O)c2ccccc2C)c(Cl)n1	-8.2	-16.1%	3.5%	14.8%	-13.7%	-2.9
Cc1nn(-c2ccccc2)c(Cl)c1/C=N/Nc1ccc(S(=O)(=O)Nc2ccccc2C(=O)O)cc1[N+](=O)[O-]	-9.2	-1.6%	?	?	?	7.4
CCO[C@H]1OC(C(=O)NCc2ccccc2)=C[C@@H](c2ccccc2)[C@@H]1CCCO	12.0	-11.7%	?	?	-1.1%	-2.4
COC(=O)c1sc2ccccc2c1NC(=O)c1ccc(S(=O)(=O)N2CC(C)CC(C)C2)cc1 (centres undefined)	-10.9	0.3%	-10.3%	-15.0%	4.5%	-1.4
Cc1cc(C)c(S(=O)(=O)Cc2ccc(Cl)cc2)c(=O)[nH]1	-4.0	-3.7%	10.4µM*	12.7%	nt	3.4
NS(=O)(=O)c1ccc(NC(=S)NCCc2ccccc2)cc1	10.3	nt	14.0%	111.0%	-6.2%	2.8
Cc1ccc(NC(=O)Cc2nc(CN(C)CC(=O)Nc3ccc(C)cc3)cs2)cc1	nt	-15.2%	13.1µM*	?	nt	nt
O=C(CNC(=O)c1ccco1)Nc1ccc(F)c(Cl)c1	-5.7	4.5%	6.6%	?	?	-2.6
CNC(=O)c1ccc(NC(=O)/C=C/c2cccc(F)c2)cc1	63.6	5.6%	37.8%	27.1%	nt	27.3*
O=C(NCc1ccc(F)cc1)c1noc2c1CCCC2	50.5	11.6%	21.9%	50.3%	-9.3%	20.5*
O=c1cc(-c2ccccc2)n2c(SCc3c(F)cccc3Cl)nnc2[nH]1	nt	9.0%	nt	nt	nt	nt
CCOC(=O)c1ccc(NC(=O)Nc2ccc(OC)c(OC)c2)cc1	-4.4	-21.3%	?	12.8%	-27.3%	-1.1
COc1cccc(/C=C/c2ccc3cccc(O)c3n2)c1OC	127.5*	0.0%	nt	?	-77.1%	57.8*
CC[n+]1c(/C=C/C=C/N(C(C)=O)c2ccccc2)sc2ccccc21	24.7	39.8µM*	4.65µM*	9.28µM*	?	10.5
Cn1c(O)c(C(c2ccncc2)c2c(O)n(C)c(=S)n(C)c2=O)c(=O)n(C)c1=S	-16.0	15.8µM*	16.9%	nt	6.6%	-4.6
CC1=C(C(N)=O)C(c2cccnc2)n2nc(-c3cccc(C)c3)nc2N1 (centres undefined)	8.1	0.2%	?	11.6%	-10.5%	2.2
Oc1ccc(C[C@@H]2CNCCN2CCc2cccc(F)c2)cc1	nt	?	?	43.2%	nt	nt
CCC(C)(C)NC(=O)C(c1cccn1C)N(Cc1ccccc1)C(=O)Cn1nnc2ccccc21 (centres undefined)	-7.9	-8.2%	-5.4%	-23.4%	0.0%	-2.6
CCc1cc(=O)oc2cc(C)cc(OCC(=O)NCCc3c[nH]c4ccccc34)c12	-5.4	3.2%	1.85µM*	2.62µM*	-18.6%	-4.2
c1ccn2cc(-c3ccc4c(c3)OCO4)cc2c1	48.4	44.7µM*	?	0.8%	7.5%	8.3
Cc1ccccc1CNCc1c(C(=O)O)c(C)n(Cc2ccc(F)cc2Cl)c1C	nt	5.0%	nt	nt	nt	nt
COc1cccc(OC)c1C(=O)NC(C)CCc1ccccc1 (centres undefined)	nt	-3.2%	23.9%	?	-146.0%	1.0
SMILES	Shiga inhibitor	Sm TGR inh	Pf growth 48h	Pf growth 96h	NS1 inh	CHX counter
N#Cc1c(Cl)nc(-c2ccncc2)nc1-c1ccccc1	20.6	0.0%	20.1%	6.0%	1.5%	0.6
CC(C)[C@H](NC(=O)c1ccco1)C(=O)Nc1ccc(OC(F)F)cc1	1.8	-0.6%	-21.5%	-1.4%	2.5%	-1.0
Cc1cc(C)c(C#N)c(OCc2ccc(Cl)nc2)n1	5.2	89.1µM*	16.5%	-2.8%	-5.9%	9.9
COc1cc(CNc2cccc(C(=O)O)c2)cc(Br)c1OCC(=O)NC(C)(C)C	-11.0	7.5%	6.3%	11.7µM*	?	12.4
COc1cccc2sc(N(CCCN(C)C)C(=O)c3ccc(S(=O)(=O)N4CCCc5ccccc54)cc3)nc12	-11.9	3.0%	10.4µM*	?	18.1%	-1.6
O=C(NCC(c1ccco1)S(=O)(=O)c1ccc(Cl)cc1)c1ccccc1F (centres undefined)	nt	2.51µM*	nt	nt	nt	nt
CC(C)c1ccc(NC(=O)c2ccc(Br)o2)cc1	50.2*	-0.6%	111.9%	-8.4%	3.0%	40.3*
